# FMDV inh – foot and mouth disease virus antiviral activity; FMDV antiviral cell-based qHTS; Potency, µM (doses to about 57.9 µM), for inactives: at the highest dose activity change, negative = inhibition, actives largely listed as inhibitors; 410,000 tested, 1.2% active; calls by dose curve; tested in HEK293T cells; also: read-out not given here; potency is read from the fitted curve at half-maximal effect; % is scaled to controls: 0 for no effect and ±100 for the full control effect; nearly all actives have a fitted effect of over 45% in size
# CHX counter – affects cycloheximide protein synthesis inhibition readout, counter-screen. cell reporter, cycloheximide protein synthesis inhibition counterscreen. max response, %. 300,000 tested, 12% active. AID 2314; in the data active = max response mostly above about 13%, no sharp cut-off; inactive = mostly below about 14%; also: read at 38.3 µM for the half of the compounds with a filed dose; 0% is about no effect
# Shiga inhibitor – blocks Shiga toxin action in Vero cells. Vero cells, Shiga toxin protein synthesis inhibition reporter. inhibition, % at 38.7 µM. 290,000 tested, 9.2% active. AID 2315; in the data active = inhibition mostly above about 28%, no sharp cut-off; inactive = mostly below about 43%; also: 0% is about no effect
# Sm TGR block – blocks Schistosoma mansoni thioredoxin glutathione reductase | Q962Y6 | purified TGR, DTNB reduction, TNB absorbance 405 nm | Potency, µM (highest dose often 114 µM), inactives show at the highest dose activity change, negative = inhibition, usual class: inhibitors | 360,000 tested, 3% active | AID 485364; active = well fitted inhibition curve with a large enough effect; inconclusive = small, poorly fitted or top-dose-only effect; inactive = no such curve, though single readings can be large or run the other way; also: potency is read from the fitted curve at half-maximal effect; % is scaled to controls: 0 for no effect and ±100 for the full control effect; nearly all actives have a fitted effect of over 60% in size
#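 First, TGR (20 nM dispensed) and NADPH were mixed with compound. Second, a 15 min room-temperature incubation followed. Third, further NADPH and then DTNB were added to start the reaction. Finally, TNB absorbance was monitored kinetically.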
# * hit, by the source's call; ? = inconclusive; · = no result shown; + = active, no number. Hits are enriched below; roughly 12% of the tested compounds scored in any of these assays.
SMILES,FMDV inh,CHX counter,Shiga inhibitor,Sm TGR block
Cc1ccc(OCCn2ncc3ccccc3c2=O)c(C)c1,20%,15*,26,2%
Cc1cc(C(=O)Nc2ccc(S(=O)(=O)N3CCCC3)cc2)cs1,?,7,22,-1%
NNC(=O)c1ccc(-c2ccccc2F)cc1,12%,7,13,8%
CN1CCC(OC2c3ccccc3CCc3ccccc32)CC1,-24%,·,·,·
COc1cccc(C(=O)Nc2ccc(NC(=O)C3CC3)nc2)c1,-6%,18*,24,8%
CCOC(=O)C1CCN(C2=NC(=O)/C(=C/c3ccc(Cl)cc3)S2)CC1,1%,-7,-6,-14%
CCOC(=O)c1[nH]c(C)c(CCC(=O)Nc2cc(C)ccc2OC)c1C,-19%,·,·,-4%
Cc1ccc2nc(NC(=O)CCNS(=O)(=O)c3cccs3)sc2c1,37%,26*,79*,-22%
CC(=O)NC(O)C(=O)c1ccccc1 (stereo not given),36%,-3,38,-1%
Cc1ccc(NC(=O)N(C)C)cc1Cl,·,11*,14,·
Oc1ccc(-c2nnc(-c3ccc(O)cc3)nn2)cc1,?,26*,25,?
C=CCNC(=S)Nc1cccc2ccccc12,·,4,17,-6%
C=CCNC(=O)/C(C#N)=C/c1ccc(SC)cc1,29%,52*,81*,3%
COc1ccc(N2C(=O)/C(=C\c3ccco3)N=C2SCC(=O)NC(C)(C)C)cc1Cl,-15%,13*,25,-25%
O=C(CN1Cc2ccccc2OC(c2ccsc2)C1)N1CCC(c2nc3ccccc3[nH]2)CC1 (stereo not given),8%,·,·,·
Cc1ccc2c(=O)cc(C(=O)Nc3c(C)n(C)n(-c4ccccc4)c3=O)oc2c1,-17%,·,·,-10%
Cc1ccc(NC(=O)c2cccnc2)cc1S(=O)(=O)N(C)C,9%,12,23,-9%
CCCc1cc(=O)n2c(nc3ccccc32)[nH]1,-1%,18*,37,-7%
COc1ccc(C2(CNC(=O)C(=O)Nc3ccccc3C)CCCC2)cc1OC,?,·,·,-3%
CCOC(=O)c1ccc2nc(Nc3nc4ccc(F)cc4s3)sc2c1,?,150*,147*,-5%
C/C(CCc1ccc2c(c1)OCO2)=N\NC(=O)c1ccc(C)cc1C,-11%,39*,77*,12%
COc1ccc(NC(=S)NCCc2ccccc2)c(OC)c1,-3%,-2,20,-4%
O=C(NCCc1ccccc1)c1cccc([N+](=O)[O-])c1,23%,82*,+,-4%
Cc1ccc(NC(=O)CN(C)C(=O)COC(=O)c2ccc(NC(=O)CC#N)cc2)cc1,-17%,·,·,·
CC[C@H](C)[C@H](NC(N)=O)C(=O)Nc1ccc2c(c1)OCO2,-2%,7,6,-2%
SMILES,FMDV inh,CHX counter,Shiga inhibitor,Sm TGR block
COc1cc(/C=N/Nc2nc(Nc3ccc(C)cc3)nc(-n3nc(C)cc3C)n2)cc(OC)c1OC,-7%,7,109*,0%
O=C(NC(NC(=S)Nc1ccc(F)c([N+](=O)[O-])c1)C(Cl)(Cl)Cl)C(c1ccccc1)c1ccccc1 (stereo not given),?,5,12,·
COC(=O)c1ccc(NC(=O)Nc2ccc(OC)cc2)cc1,7%,24,60*,·
COc1ccc(NC(=O)c2cc(-c3ccco3)on2)cc1OC,-2%,17,28,?
O=[N+]([O-])c1cc(/C=N/N/C(=N/c2ccccn2)c2ccccn2)ccc1O,31%,34*,123*,?
O=C(CSc1nc2c([nH]c3ccccc32)c(=O)n1-c1cccc(Cl)c1)NCc1ccccc1,-27%,·,·,-1%
Cc1ccc(NC(=O)CCNC(=O)c2ccc([N+](=O)[O-])cc2)cc1S(=O)(=O)N(C)C,28µM*,4,29,-2%
O=C(O)c1ccc(CSCc2ccccc2F)o1,-15%,-2,-2,-3%
Cc1nn(C)c(C(=O)N/N=C/c2cccc3ccccc23)c1Cl,29%,11*,43*,-14%
Cn1c(=O)[nH]c(=O)c2c1nc(Br)n2CCCSc1nc2ccccc2o1,22µM*,9,-2,1%
CCn1c(C)c(/C=N/Nc2nc3ccccc3s2)c2ccccc21,28%,61*,105*,16%
Cc1nc(-c2cccc(NC(=O)Cc3ccccc3)c2)cs1,30%,32*,23,0%

# Screening results deposited in PubChem BioAssay by National Center for Advancing Translational Sciences (NCATS).
